We go through 87 compounds from PubChem BioAssay AID652126 (The Scripps Research Institute Molecular Screening Center, 2013).

In all, about 370,000 compounds went through this assay and about 3,700 (1%) were called active.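 The calls were made as follows: active = activation above the mean over all tested compounds plus 3 SD (cut at about 0.9% in these data); inactive = the rest.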 For the sample, actives were picked, then their nearest neighbours and some compounds at random.

In the assay the test system is Nuclear hormone receptor DAF-12 (Strongyloides stercoralis). Kind of assay: S. stercoralis DAF-12 nuclear receptor activators, primary screen, cell-based, luminescence, HEK293, GRIP1 co-expression, lit1-tk-luc (AID 652126).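 Also: 0% = DMSO-only wells and 100% = 3 µM delta7-dafachronic acid wells.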 The settings on record: HEK293 ssDAF-12/GRIP1 lit1-tk-luc reporter, at 6.8 µM, active compounds read high, % of 3 µM dafachronic acid response.
In the case of `N#CCC[C@H]1CC[C@]2(CCCN(Cc3ccc(Cl)cc3)C2)O1`, the activation is -1.32% (inactive).

In the case of `COc1ccc(NC(=O)CC2C(=O)OCC3CCCCN32)cc1Cl` (configuration not stated), the activation is -1.7% (inactive).

`COc1ccc2nc(-c3ccccn3)ccc2c1`: the activation is 0.98% (active).

Turning to `CC(=O)N1CCCN(C2=Nc3ccccc3Sc3ccccc32)CC1`, the activation was -1.69% (inactive).

Consider `CN(Cc1ccccc1)C(=O)COC(=O)/C=C/c1ccc2c(c1)OCO2`, for which the activation is -0.82% (inactive).

Take `CCC[C@H]1C(=O)CC[C@@]23CCCN2C(=O)CCC[C@@H]13`: the activation is -0.75% (inactive).

Take `O=C(NC1CCCC1)C1CSCCS(=O)(=O)N1Cc1ccccc1` (configuration not stated): the activation is -1.05% (inactive).

With `COc1ccc(C2c3[nH]c4ccccc4c3CCN2CCCn2cccn2)cc1C` (configuration not stated), the activation was 0.43% (inactive).

`c1cnc(N2CCN(c3ccc4ccccc4n3)CC2)nc1`: the activation is 1.77% (active).

As for `COCCNS(=O)(=O)c1cc(Br)ccc1OC`, the activation is -1.56% (inactive).

Regarding `CN(C)c1ccc(NC(=O)NC2CCCCN(Cc3ccc(Cl)cc3)C2=O)cc1` (configuration not stated), the activation was -1.57% (inactive).

Regarding `CCCCNC(=O)C[C@@H]1C(=O)N(CCc2ccc(Cl)cc2)C2=CCCC[C@]21C(=O)OCC`, the activation was -2.02% (inactive).

Consider `Cc1ccc(-c2nc(C3CCCN(S(=O)(=O)c4ccc(Br)s4)C3)no2)cc1` (configuration not stated), for which the activation is -1.49% (inactive).

In the case of `c1csc(-c2nnc(SCc3nc4ccccc4[nH]3)o2)c1`, the activation was -0.86% (inactive).

Turning to `Cc1ccc(-c2nnc(SCC(=O)N/N=C/c3cccs3)n2-c2ccc(C)cc2)cc1`, the activation was -0.75% (inactive).

Take `CCC(CO)Nc1cccc2c1S(=O)(=O)N(Cc1cn(Cc3ccccc3C(F)(F)F)nn1)Cc1ccccc1O2` (configuration not stated): the activation is -1.78% (inactive).

In the case of `Cc1ccc(CCNC(=O)c2ccc3nc4ccccc4c(=O)n3c2)cc1`, the activation was -1.47% (inactive).

As to `Cc1ccc(-n2c(SCC(=O)Nc3ccc(S(=O)(=O)Nc4nccs4)cc3)nnc2-c2ccccn2)cc1`, the activation was -0.88% (inactive).

Take `CCCCNC(=O)C[C@H]1C[C@@]2(C(=O)OC)C(=C[C@H](COCc3ccccc3)O[C@@H]2C)N(Cc2ccc(Cl)cc2Cl)C1=O`: the activation is -1.35% (inactive).

As to `CC(C)(C)c1cnnn1-c1ccc([N+](=O)[O-])cc1`, the activation was -1.44% (inactive).

On to `CC(C)N1CCCCC(NC(=O)c2ccc3ccccc3c2)C1=O` (configuration not stated), for which the activation was -0.75% (inactive).

As to `COc1ccc(C(=O)NCC[N+](C)(C)C)cc1`, the activation is -0.25% (inactive).

For `COc1ccccc1NC(=O)c1cc(Cl)nnc1Cl`, the activation is -0.66% (inactive).

For `Cc1ccc(S(=O)(=O)N2CCN(CC(=O)N/N=C/c3ccc(Br)s3)CC2)cc1`, the activation was -1.5% (inactive).

In the case of `COC(=O)[C@]12C[C@H](CC(=O)N3CCOCC3)C(=O)N(Cc3ccc(Cl)cc3Cl)C1=C[C@H](COCc1ccccc1)O[C@@H]2C`, the activation is -0.98% (inactive).

For `COc1ccc(N(CC(=O)N/N=C/c2cccs2)S(=O)(=O)c2ccc(OC)c(OC)c2)cc1`, the activation is -1.66% (inactive).

Turning to `Cc1cccc(N2CCN(C(=O)C3CCN(S(=O)(=O)c4cnc[nH]4)CC3)CC2)c1C`, the activation is -0.57% (inactive).

Regarding `C=C(C)C#CC(Cc1ccccc1)N(CC1CC1)/C(N)=N/C(=O)OCc1ccccc1` (configuration not stated), the activation is -1.98% (inactive).

In the case of `COc1ccccc1OCc1nc2ccccc2s1`, the activation is 2.57% (active).

In the case of `Cc1ccccc1OCc1nnc(SCC(=O)N2c3ccccc3Sc3ccc(Cl)cc32)o1`, the activation is -1.28% (inactive).

`Cc1ccc(NC(=O)C2CCCN2C(=O)OCc2ccccc2)cc1C` (configuration not stated): the activation was -0.56% (inactive).

For `Cc1cc(NC(=O)CSCc2ccccc2C)no1`, the activation was -1.6% (inactive).

Turning to `O=C(NCCc1ccc(C(F)(F)F)cc1)c1ccc2c(c1)OCO2`, the activation was -1.42% (inactive).

With `Cc1ccc2nc(-c3ccccc3)c(CC3CCCCC3)n2c1`, the activation was 1.3% (active).

For `CC(=O)Nc1ccc(S(=O)(=O)Nc2nccc(/C=C/c3ccccc3F)n2)cc1`, the activation is -0.24% (inactive).

Regarding `Fc1ccc2nc(-c3ccccc3)nc(SCc3nnc(-c4ccccc4)o3)c2c1`, the activation is 1.48% (active).

Regarding `C=CCN1[C@@H](Cc2ccccc2)COc2cccc(N3CCSCC3)c2S1(=O)=O`, the activation was -1.93% (inactive).

Take `CCCOc1ccc(Oc2c(Cl)cnn(Cc3cccc4ccccc34)c2=O)cc1`: the activation is -1.41% (inactive).

Turning to `Fc1ccc2nc(Nc3nc4c(s3)CCCC4)sc2c1`, the activation was 1.92% (active).

For the compound `COc1ccc(C(=O)O)cc1S(=O)(=O)NC1CCN(Cc2ccccc2)CC1`, the activation was -1.42% (inactive).

For the compound `O=C(NCCCc1ccccc1)[C@H](Cc1ccccc1)NC1(C(=O)NCCc2c[nH]c3ccccc23)CCC1`, the activation was -0.89% (inactive).

On to `O=C(Nc1ccccc1)Nc1nc2ccccc2s1`, for which the activation was 2.17% (active).

On to `O=C(CSc1nc2ccccc2n1Cc1ccccc1Cl)N/N=C\c1c[nH]c2ccccc12`, for which the activation is -0.54% (inactive).

As to `Cc1ccc(SCCC(=O)NC(C(C)C)C(C)C)cc1`, the activation was -1.68% (inactive).

`CCC(c1ccc(NC(=O)OC(C)(C)C)cc1)c1cc(OC)cc(OC)c1` (configuration not stated): the activation is -1.95% (inactive).

For `CCC1([N+](=O)[O-])COC(c2ccc(C(C)C)cc2)OC1` (configuration not stated), the activation was -0.23% (inactive).

Consider `O=C(O/N=C(/c1ccccc1)c1ccncc1)c1ccccc1[N+](=O)[O-]`, for which the activation is -0.74% (inactive).

Regarding `Cc1cccc(C(=O)N2CCc3c([nH]c4ccccc34)C2CC(C)C)n1` (configuration not stated), the activation was 1.53% (active).

As to `COc1cccc(NS(=O)(=O)c2ccc(-c3coc(C)n3)cc2)c1`, the activation was -0.73% (inactive).

Take `Cc1nnsc1C(=O)NCc1c(F)cccc1Cl`: the activation is -0.35% (inactive).

With `C=C(C)C#CC(Cc1ccccc1)NCC1CC1` (configuration not stated), the activation was -1.12% (inactive).

In the case of `C/C(=N\NC(=S)NC1CCCCC1)c1ccc(C)o1`, the activation was -2.41% (inactive).

As for `Clc1ccc(Nc2nc(-c3cccs3)cs2)nc1`, the activation was 1.83% (active).

Consider `COc1ccccc1Cc1c(-c2ccc(Cl)cc2)nc2c3ccccc3ccn12`, for which the activation is 0.62% (inactive).

On to `Cc1cc(NC(=O)CSCC(=O)NC(C)c2ccccc2)no1` (configuration not stated), for which the activation was -1.09% (inactive).

On to `COc1ccc(S(=O)(=O)N2CCOCC2)cc1C(=O)NC1CCCCC1`, for which the activation is -1.6% (inactive).

For the compound `CCCC[C@H](C(=O)N(CC)c1ccccc1)[C@@H](O)c1ccc2ccccc2c1`, the activation is -1.15% (inactive).

In the case of `CCCC[C@H]1C2CC(OC(=O)NCc3ccccc3)C(C2)[C@H]2CCCCN21` (some centres not stated), the activation was -1.06% (inactive).

As for `OCCC1CN(Cc2cccn2-c2nccs2)CCN1CCc1ccccc1` (configuration not stated), the activation is 1.5% (active).

Take `COC(=O)[C@]12C[C@H](CC(=O)NCC34CC5CC(CC(C5)C3)C4)C(=O)N(Cc3ccc(Cl)cc3Cl)C1=C[C@H](COCc1ccccc1)O[C@@H]2C`: the activation was -0.9% (inactive).

Regarding `CCOc1ncccc1C(=O)Nc1ccc(S(=O)(=O)Nc2nc(C)cc(C)n2)cc1`, the activation was -0.22% (inactive).

For `COc1c(N2CCN(C(=S)Nc3ccccc3F)C(C)C2)c(F)cc2c(=O)c(C(=O)O)cn(C3CC3)c12` (configuration not stated), the activation is -0.28% (inactive).

On to `Cc1ccc(N/C=C/C(=O)c2ccccc2)cc1C`, for which the activation was 3% (active).

With `c1ccc(C2c3[nH]c4ccccc4c3CCN2Cc2cccn2-c2cccnc2)nc1` (configuration not stated), the activation is -1.17% (inactive).

Consider `CC(NC(=O)c1ccccc1C(=O)O)c1ccc(-n2ccnc2)cc1` (configuration not stated), for which the activation was 0.93% (active).

On to `CCC(NC(=O)C1C2C=CC3(CN(Cc4ccccc4)C(=O)C13)O2)c1ccccc1` (configuration not stated), for which the activation is -1.54% (inactive).

In the case of `CN(C)[C@H]1CCN(c2cccc3c2S(=O)(=O)N2CC[C@H](C2)O3)C1`, the activation is -0.74% (inactive).

For the compound `Brc1ccc(C2CC(c3ccccc3)=Nc3ccccc3N2)cc1` (configuration not stated), the activation is 0.69% (inactive).

With `O=C1C(=O)N(Cc2ccc(-c3ccsc3)cc2)c2ccc(OC(F)(F)F)cc21`, the activation was -0.76% (inactive).

For `COc1ccc(C(=O)NCc2ccccc2C)cc1S(=O)(=O)NC1CCCC1`, the activation is 0.92% (active).

As to `CNc1nc(Nc2ccc(C)c(Cl)c2)nc(N)c1[N+](=O)[O-]`, the activation is 2.25% (active).

For `CC(NC(=O)COC(=O)c1ccc2ccccc2n1)c1ccccc1` (configuration not stated), the activation is -0.49% (inactive).

Take `COc1ccccc1C(=O)NCCC(=O)NC1=NCCS1`: the activation was -0.76% (inactive).

Turning to `Cc1ccc(C2=NN(C)c3nc4ccccc4n3C2)cc1`, the activation is 1.2% (active).

Consider `OC(COc1ccc2ccccc2c1)Cn1cncn1` (configuration not stated), for which the activation was -0.42% (inactive).

Regarding `COc1cccc(-c2nc3cc(C)ccc3o2)c1`, the activation is 2.34% (active).

As for `O=C(Nc1ccc(Cl)cc1)C1c2cccc[n+]2CC(=O)N1Cc1ccc2c(c1)OCO2` (configuration not stated), the activation is 2.86% (active).

Regarding `S=C1NC(c2ccccc2)=NCN1c1ccc(Br)cc1`, the activation is -0.91% (inactive).

`COC(=O)c1c(NC(=O)COC(=O)[C@@H](NS(=O)(=O)c2ccccc2)C(C)C)sc2c1CCC2`: the activation was -1.44% (inactive).

Turning to `CC(=O)c1ccc(NC(=O)c2cc(-c3cccs3)on2)cc1`, the activation was -0.86% (inactive).

On to `CSc1ccc(C=Nn2c(-c3ccc(F)cc3)n[nH]c2=S)cc1`, for which the activation is -1.67% (inactive).

Take `COc1cccc(Cn2cc(COC(=O)Nc3ccc(F)cc3)nn2)c1`: the activation is -0.68% (inactive).

With `CN(CCO)S(=O)(=O)c1ccc2c(c1)C(=O)c1cc(S(=O)(=O)N(C)CCO)ccc1-2`, the activation is -1.38% (inactive).

Take `COc1ccnc(C(=O)N2CCC(Oc3cccnc3)CC2)c1`: the activation was -1.55% (inactive).

For the compound `Cc1ccc(S(=O)(=O)N2[C@@H](c3ccccc3F)C(C(=O)O)=CC[C@H]2c2ccc(Cl)cc2)cc1`, the activation is -1.05% (inactive).

For `O=C(NCCCc1ccccc1)c1cc(COc2c(F)cccc2F)on1`, the activation is -0.16% (inactive).

As for `c1cncc(CNc2ccnc(-c3ccc4c(c3)OCO4)n2)c1`, the activation was -1.42% (inactive).
